Screening data as filed in PubChem.
HepG2 viability: counter-screen for TGF-b inhibitors: cytotoxicity in HepG2 cells | actives 0.76% (n = 410,000) | Potency, µM (highest dose often 46.1 µM), usual class: cytotoxic | AID 588856 | HepG2 CAGA-GFP viability, ATP luminescence, 18 h
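CellTiter-Glo luminescence gave cytotoxicity after 18 hours at 37 degrees C. The cells were HepG2 CAGA-GFP in 1% FBS DMEM, stimulated with 500 pg/mL TGF-beta after compound addition. %Activity was normalised to no-cell wells (complete cell-killing) and DMSO (no toxicity), and curves were fitted and classified.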
TDP1 cell CPT: DT40-hTDP1 cell growth loss with CPT; chicken DT40 Tdp1-/-;hTDP1 cells + 20 nM CPT, ATP luminescence, 48 h; Potency, µM (titrated, usually from 46.2 µM), hits mostly inhibitors; actives 12% (n = 420,000); note: nearly all actives have a fitted effect of over 55% in size
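Cell growth measured by CellTiter-Glo luminescence after a minimum 48 h, 37 C compound exposure with 20 nM CPT in Tdp1-knockout DT40 cells stably expressing hTDP1, seeded 400/well; qHTS titration format.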
IL-1B inflam inh: blocks inflammasome-driven IL-1 beta release; activity change, % at 57.5 µM; actives 4.7% (n = 360,000); THP-1 LPS/ATP IL-1B secretion, AlphaLISA, 16 h; stronger effect = lower value; in the data active = activity change below about -50%; inconclusive = mostly about -30% to -49%
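Secreted IL-1B measured by AlphaLISA bead assay after 16 h compound exposure of THP-1 cells; compounds (final up to 57.5 uM) added 1 h before LPS (250 ng/mL) and ATP (1.25 mM) stimulation; lower signal means less secretion.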
TDP1 block: TDP1 (human) enzyme inhibition; Q9NUW8; recombinant TDP1, AlphaScreen DNA substrate cleavage; Potency, µM (series often up to 130 µM), usual class: inhibitors; actives 0.28% (n = 350,000); AID 485290; note: nearly all actives have a fitted effect of over 40% in size
Target sequence (Q9NUW8 whole entry, looked up): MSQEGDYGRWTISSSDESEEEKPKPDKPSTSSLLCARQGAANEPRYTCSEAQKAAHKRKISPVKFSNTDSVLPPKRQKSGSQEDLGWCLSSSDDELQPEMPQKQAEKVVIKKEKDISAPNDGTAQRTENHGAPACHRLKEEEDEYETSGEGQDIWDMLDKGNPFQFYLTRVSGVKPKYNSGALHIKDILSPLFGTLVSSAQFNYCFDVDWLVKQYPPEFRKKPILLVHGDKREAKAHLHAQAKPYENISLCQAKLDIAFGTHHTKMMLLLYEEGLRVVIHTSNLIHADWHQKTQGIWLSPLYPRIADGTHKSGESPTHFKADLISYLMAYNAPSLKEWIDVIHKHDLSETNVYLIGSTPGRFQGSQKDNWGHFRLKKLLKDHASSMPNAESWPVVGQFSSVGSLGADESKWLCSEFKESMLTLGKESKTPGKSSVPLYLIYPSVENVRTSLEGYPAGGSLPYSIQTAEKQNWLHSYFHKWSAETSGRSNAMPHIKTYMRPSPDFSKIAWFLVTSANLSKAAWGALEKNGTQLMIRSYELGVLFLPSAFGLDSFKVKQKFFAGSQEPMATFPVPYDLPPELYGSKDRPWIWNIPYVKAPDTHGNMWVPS
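Signal: AlphaScreen proximity between streptavidin donor and anti-FITC acceptor beads on intact substrate. Reaction: Tdp1 1 nM, substrate 15 nM final, 5 min RT after 15 min compound preincubation.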
TDP1 cell noCPT: qHTS for Inhibitors of human tyrosyl-DNA phosphodiesterase 1 (TDP1): qHTS in cells in absence of CPT; DT40 Tdp1-/- hTDP1 cells, no CPT, ATP luminescence, 48 h; Potency, µM (series often up to 46.2 µM), hits mostly inhibitors; actives 15% (n = 420,000); AID 686978, 2013; note: nearly all actives have a fitted effect of over 55% in size
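Cells were dispensed at 400 per well, compounds added by pin tool, plates incubated ≥48 hr at 37 °C, then CellTiter-Glo added for 30 min at room temperature before luminescence reading. Line: DT40 Tdp1-/- complemented with hTDP1; camptothecin omitted.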
TGFb inhibitor: blocks TGF-b signaling; HepG2 CAGA-GFP TGF-b/SMAD3 reporter, GFP fluorescence, 18 h; TGF-beta stimulated, 500 pg/mL final; actives 1.2% (n = 410,000); Potency, µM (doses to about 46.1 µM), usual class: inhibitors; AID 588855; note: nearly all actives have a fitted effect of over 65% in size
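HEPG2 CAGA-GFP reporter cells (1000/well, DMEM with 1% FBS) received compounds, then recombinant TGF-beta at 500 pg/mL final for 18 hours at 37 degrees C. Per-cell GFP summed per well was normalised to unstimulated and stimulated DMSO controls before curve fitting.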
Each line names hits and unclear results; the compound was inactive in the other large screens. Hits are enriched below; roughly 19% of the tested compounds scored in any of these assays. Unless noted, calls come from the whole dose curve; as a rule, active = well fitted curve in the direction sought with a large enough effect; inconclusive = small, poorly fitted or top-dose-only effect, or another doubt; inactive = no such curve, though single readings can be large; an effect the other way counts as inactive or inconclusive.

COc1cccc(C(C(=O)NC2CCCCC2)N(C(=O)Cc2cccs2)c2ccc(-n3cnnn3)c(OC)c2)c1 (centres undefined)	TDP1 cell CPT inconclusive, TDP1 cell noCPT inconclusive, TGFb inhibitor inconclusive
O=C(CSC1=Nc2ccccc2N=C(c2ccc(F)cc2)C1)NCc1ccccc1Cl	TDP1 cell CPT 23.1µM, TDP1 cell noCPT inconclusive, TGFb inhibitor inconclusive (no result: IL-1B inflam inh)
COc1ccc(OCC(O)CNS(=O)(=O)c2cccs2)cc1 (centres undefined)	TDP1 cell CPT inconclusive (no result: TDP1 block)
Cc1ccc(Cl)cc1N1CCN(S(=O)(=O)c2ccc3c(c2)CC(C)N3C(=O)C2CCC2)CC1 (centres undefined)	TDP1 cell noCPT inconclusive (no result: IL-1B inflam inh)
CN(C)/[N+]([O-])=N/Oc1ccc([N+](=O)[O-])cc1[N+](=O)[O-]	TGFb inhibitor inconclusive (no result: TDP1 cell CPT, IL-1B inflam inh, TDP1 block, TDP1 cell noCPT)
COc1ccc(-c2cc(-c3nnc(COC(=O)c4ccncc4)o3)c3ccccc3n2)cc1OC	IL-1B inflam inh inconclusive, TDP1 cell noCPT 9.2µM
Cn1c2ccccc2c2c(C(=O)N3CCN(c4ccccn4)CC3)cn(C3CCCC3)c(=O)c21	TDP1 cell CPT inconclusive, IL-1B inflam inh -59, TDP1 cell noCPT 15µM
COc1ccccc1NC(=O)C1CCCN(S(=O)(=O)c2ccc3c(c2)CC(C)N3C(C)=O)C1 (centres undefined)	TDP1 cell CPT inconclusive, TDP1 cell noCPT 7.3µM
CCOc1cccc(CN2CCCC(N3CCN(c4cccc(Cl)c4)CC3)C2)c1O (centres undefined)	IL-1B inflam inh -72, TDP1 cell noCPT inconclusive
COc1cccc(CCc2nnc(CCC(=O)NC(C)Cc3cccs3)o2)c1 (centres undefined)	none (no result: TDP1 block)
CCn1c(=O)c(=O)n(CC)c2cc(S(=O)(=O)Nc3cc(C)ccc3C)ccc21	IL-1B inflam inh inconclusive
CC(C)(C)OC(=O)N1CCC(c2c(C(=O)NCc3ccccc3)cnn2-c2ccccc2)CC1	TDP1 cell CPT inconclusive, TDP1 cell noCPT inconclusive (no result: IL-1B inflam inh)
Cc1ccccc1Cn1c(CCCNC(=O)C2CCCCC2)nc2ccccc21	TDP1 cell CPT 18.4µM, TDP1 cell noCPT 14.6µM, TGFb inhibitor inconclusive (no result: IL-1B inflam inh)
S=C(c1ccc(-c2ccccc2Cl)o1)N1CCOCC1	TDP1 cell CPT inconclusive, IL-1B inflam inh -91, TDP1 cell noCPT inconclusive
CCN1C(=O)/C(=C2\C=Cc3ccccc3N2CC)SC1=S	TDP1 cell CPT 14.6µM, TDP1 cell noCPT 18.4µM
Cc1cc(C)c(CN2CCN(Cc3ccc(C)o3)C(CCO)C2)c(-n2cccn2)c1 (centres undefined)	TDP1 cell CPT inconclusive, TDP1 cell noCPT 23.1µM
CCc1ccc(OCC(=O)NCc2nc(-c3cccc(C)c3)no2)c(Br)c1	none (no result: IL-1B inflam inh)
COc1ccc(-n2nc(C(=O)N3CCN(c4cccc(C)c4C)CC3)c3c4ccccc4n(C)c3c2=O)cc1	none (no result: IL-1B inflam inh)
CCOC(=O)C(C)/C(C)=N/NC(N)=S (centres undefined)	TDP1 cell CPT 18.4µM, IL-1B inflam inh -60.1, TDP1 cell noCPT inconclusive, TGFb inhibitor inconclusive
CCCn1c(-c2cccc(Br)c2)nc2ccccc21	none (no result: IL-1B inflam inh)
O=S(=O)(c1ccc(F)cc1)N1CCN(C(=S)NC2CC2)CC1	TDP1 cell noCPT inconclusive
O=S(=O)(NC1CC1)c1ccc(Br)cc1N1CCC[C@H]1CO	TDP1 cell CPT inconclusive, TDP1 cell noCPT inconclusive (no result: TDP1 block)
COc1ccc(-c2nc(C)c(CCNC(=O)c3c(F)cccc3F)s2)cc1	none (no result: TDP1 cell CPT, IL-1B inflam inh, TDP1 cell noCPT)
CCOC(=O)c1cc(S(=O)(=O)Nc2cccc(OC)c2)cn1C	TDP1 cell CPT 21µM, TDP1 cell noCPT inconclusive
COc1ccc(-n2ncc(C(=O)NCc3ccc4c(c3)OCO4)c2C2CCN(C(=O)OC(C)(C)C)CC2)cc1	TDP1 cell CPT 16µM, TDP1 cell noCPT inconclusive, TGFb inhibitor inconclusive (no result: IL-1B inflam inh)
COc1ccc(Oc2ccc(N/C=C3\CCCC3=O)cc2)cc1	TDP1 cell CPT inconclusive, TDP1 cell noCPT 26µM
Cc1ccc(CSc2nc(=O)c3c(n2C)NC(=O)CC3c2ccc(OC(C)C)cc2)cc1 (centres undefined)	TDP1 cell CPT inconclusive (no result: IL-1B inflam inh)
COc1ccc(CN(C)C(=O)c2ccc(COc3ccccc3)cc2)c(OC)c1	TDP1 cell CPT 18.4µM, TDP1 cell noCPT 9.2µM, TGFb inhibitor inconclusive (no result: TDP1 block)
Cc1ccc(-c2n[nH]c3c2C(c2cccs2)N(c2ccc(Cl)cc2)C3=O)cc1 (centres undefined)	HepG2 viability 13µM, TDP1 cell CPT 16µM, TDP1 cell noCPT inconclusive, TGFb inhibitor 11µM (no result: IL-1B inflam inh)
Cc1ccc(CNC(=O)CCCCn2c(=O)c3ccccc3n(Cc3ccc(Cl)cc3)c2=O)cc1	TDP1 cell noCPT inconclusive (no result: IL-1B inflam inh)
O=C(N/N=C/c1cccs1)c1cc(-c2cccc3ccccc23)n[nH]1	TDP1 cell CPT inconclusive, IL-1B inflam inh -52, TDP1 cell noCPT inconclusive
Cc1ccc(N(CC(=O)NC2CCCC2)C(=O)CNC(=O)c2cccs2)cc1F	none
CC1CC(C)CN(CCCNC(=O)c2nn(C)c3c2CS(=O)(=O)c2ccccc2-3)C1 (centres undefined)	none
Cc1ccccc1-c1cc2nccc(-c3cc(Cl)ccc3O)n2n1	TDP1 cell noCPT inconclusive (no result: IL-1B inflam inh)
N#Cc1cc2c(nc1SCC(O)CS(=O)(=O)Cc1ccc(Cl)cc1)CCCC2 (centres undefined)	TDP1 cell CPT inconclusive, IL-1B inflam inh -61, TDP1 cell noCPT inconclusive, TGFb inhibitor inconclusive
Nc1cc(S(=O)(=O)c2ccc(O)c(N)c2)ccc1O	none
Cc1ccc(Cn2c(-c3ccccc3)nc3ccccc32)cc1	TDP1 cell CPT inconclusive, TDP1 cell noCPT inconclusive (no result: IL-1B inflam inh)
CCCn1c(NC(=O)c2cccc(S(=O)(=O)N3CCCC3)c2)nc2ccccc21	TDP1 cell CPT 23µM, IL-1B inflam inh -92, TDP1 cell noCPT 13µM, TGFb inhibitor 14µM
